# In PubChem BioAssay (NCATS):
# Values joined by “and” are separate entries in the source; they are usually repeats but may differ in a detail not shown here. Equal values may be shown once. Inconclusive results are not listed. Entries that show only a call come without a potency. Active and inactive are the calls of the source. Unless noted, calls follow the shape of the dose curve; as a rule, active = well fitted curve in the direction sought with a large enough effect; inconclusive = small, poorly fitted or top-dose-only effect, or another doubt; inactive = no such curve, though single readings can be large; an effect the other way counts as inactive or inconclusive.
# How the values were obtained:
# [1] = Cellular Toxicity (caspase-3) Renal Proximal Tubule (AID 667);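 also: cells exposed to compound for 16 hours at 37 °C before detection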
# Summary of the method: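 Freshly isolated primary rat kidney proximal tubule cells, 1000/well, treated 16 hr at 37 °C, then Caspase-Glo 3/7 luminescence after 1 hr. Normalized to DMSO and 10 uM staurosporine; AC50 from Hill fit.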
# [2] = Cell Viability - LYMP2-001 (AID 921); also: nearly all actives have a fitted effect of over 70% in size; also: potency is read from the fitted curve at half-maximal effect
# Summary of the method: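 Human lymphoblastoid LYMP2-001 cells, 2500 per well, in complete medium, treated 24 h at 37 C. Viability from cellular ATP by CellTiter-Glo luminescence; AC50 from Hill-equation fits of qHTS concentration-response.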
# [3] = MultiTox-Fluor Cytotoxicity Assay - LYMP1-001 - Dead Cells (AID 946); also: potency is read from the fitted curve at half-maximal effect
# Summary of the method: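 AC50 from Hill fit of concentration-response; data normalized to DMSO (basal) and 15 uM tetraoctylammonium bromide (100%). LYMP1-001 lymphoblastoid cells, 2500/well, 16 hr compound at 37 C; dead-cell protease fluorescence, Ex/Em 485/520.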
# [4] = Cell Viability - LYMP1-002 - Assay at 16 hr (AID 948); also: potency is read from the fitted curve at half-maximal effect
# Summary of the method: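 LYMP1-002 human lymphoblastoid cells, 2500/well, were treated with compounds for 16 hr at 37 C in complete medium. Viability was read as intracellular ATP by CellTiter-Glo luminescence, and AC50 was derived from a Hill fit to concentration-response data.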
# [5] = MultiTox-Fluor Cytotoxicity Assay - LYMP1-002 - Live Cells (AID 955); also: potency is read from the fitted curve at half-maximal effect
# Summary of the method: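 Read-out is live-cell protease activity (cell-permeant GF-AFC substrate, fluorescence Ex/Em=405/510), where a decrease indicates acute toxicity. Human lymphoblastoid cells were treated 16 hours at 37 C in a concentration series, and AC50 values came from standard Hill modelling.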
# [6] = MultiTox-Fluor Cytotoxicity Assay - LYMP1-003 - Dead Cells (AID 961); also: nearly all actives have a fitted effect of over 70% in size; also: potency is read from the fitted curve at half-maximal effect
# Summary of the method: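 Human lymphoblastoid LYMP1-003 cells (2500/well) were treated with compounds for 16 hr at 37 C in complete medium. Dead-cell protease release was read by bis-AAF-R110 fluorescence (Ex/Em 485/520). AC50 came from Hill fits, normalized to DMSO and 15 uM tetraoctylammonium bromide.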
# [7] = MultiTox-Fluor Cytotoxicity Assay - LYMP1-003 - Live Cells (AID 962); also: potency is read from the fitted curve at half-maximal effect
# Summary of the method: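 qHTS, 1536-well; 2500 cells/well LYMP1-003; 5 hr 37 C settle; cpd 16 hr 37 C; MultiTox-Fluor reagent 60 min RT; live-cell protease fluor. 405/510; Hill-fit AC50; tetraoctylammonium bromide pos. ctrl.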
# [8] = Cell Viability - LYMP1-003 - Assay at 24 hr (AID 963); also: potency is read from the fitted curve at half-maximal effect
# Summary of the method: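 Cells seeded at 2500/well, 5 hr at 37 C; compounds added; 24 hr at 37 C; CellTiter-Glo added, 30 min room temperature; luminescence read. Decrease in ATP taken as cytotoxicity, AC50 from Hill modelling.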
# [9] = Cell Viability - LYMP1-003 - Assay at 40 hr (AID 964); also: nearly all actives have a fitted effect of over 60% in size; also: potency is read from the fitted curve at half-maximal effect
# Summary of the method: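 Cells were seeded at 2500 per well and incubated 5 hr at 37 C. Compounds were added across a concentration series and left 40 hr at 37 C. CellTiter-Glo was added for 30 min at room temperature before luminescence reading.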
# [10] = Cell Viability - LYMP2-003 (AID 965);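 also: cells exposed to compounds for 24 h before reading; nearly all actives have a fitted effect of over 50% in size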; also: potency is read from the fitted curve at half-maximal effect
# Summary of the method: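 Human lymphoblastoid LYMP2-003 cells, 2500/well, exposed to compounds for 24 h at 37 C in complete medium. Viability read as intracellular ATP by CellTiter-Glo luminescence; AC50 from Hill-equation fits of qHTS concentration-response data.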
# [11] = Cell Viability - LYMP2-011 (AID 969); also: nearly all actives have a fitted effect of over 60% in size; also: potency is read from the fitted curve at half-maximal effect
# Summary of the method: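 2500 cells/well, 5 hr 37 C; compound added, 24 hr 37 C; CellTiter-Glo 30 min RT; luminescence. qHTS concentration-response, Hill-equation AC50. Tetraoctylammonium bromide positive control.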
# [12] = Cell Viability - LYMP2-013 (AID 970); also: nearly all actives have a fitted effect of over 55% in size; also: potency is read from the fitted curve at half-maximal effect
# Summary of the method: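 qHTS; 2500 lymphoblastoid cells/well; 5 hr 37 C settle; cpd 24 hr 37 C; CellTiter-Glo, 30 min RT; luminescence. AC50 = Hill fit.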
# [13] = Cell Viability - LYMP2-017 (AID 972); also: nearly all actives have a fitted effect of over 55% in size; also: potency is read from the fitted curve at half-maximal effect
# Summary of the method: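 2500 cells/well, 5 h 37 C; cpd 24 h 37 C in complete medium; CellTiter-Glo, 30 min RT; luminescence (ATP). AC50 via Hill fit, qHTS.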
# [14] = Cell Viability - LYMP2-019 (AID 973); also: nearly all actives have a fitted effect of over 55% in size; also: potency is read from the fitted curve at half-maximal effect
# Summary of the method: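 Luminescent ATP read-out (CellTiter-Glo, 30 min room temperature) served as the viability measure after 24 hr treatment of lymphoblastoid cells at 37 C. Concentration-response data were fitted to the Hill equation for AC50.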
# [15] = Cell Viability - LYMP2-021 (AID 974);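 also: compound exposure lasts 24 hours at 37 °C; nearly all actives have a fitted effect of over 55% in size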; also: potency is read from the fitted curve at half-maximal effect
# Summary of the method: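 Plate 2500 lymphoblastoid cells per well and incubate 5 hr at 37 C. Add compounds over a concentration range and incubate 24 hr at 37 C. Add CellTiter-Glo, wait 30 min at room temperature, read luminescence.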
# [16] = Cell Viability - LYMP2-023 (AID 975); also: nearly all actives have a fitted effect of over 55% in size; also: potency is read from the fitted curve at half-maximal effect
# Summary of the method: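 2500 cells/well, 5 hr 37 C; cpd 24 hr 37 C; CellTiter-Glo, 30 min RT; luminescence. qHTS conc-response, Hill fit -> AC50. Pos ctrl tetraoctylammonium bromide.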
# [17] = Cell Viability - LYMP2-002 (AID 977);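 also: compound exposure lasted 24 h at 37 °C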; also: potency is read from the fitted curve at half-maximal effect
# Summary of the method: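 Human lymphoblastoid LYMP2-002 cells, 2500 per well, exposed to compounds for 24 h at 37 C in complete medium; viability read as intracellular ATP by CellTiter-Glo luminescence, AC50 from Hill fits.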
# [18] = Cell Viability - LYMP2-006 (AID 978); also: nearly all actives have a fitted effect of over 60% in size; also: potency is read from the fitted curve at half-maximal effect
# Summary of the method: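 Human lymphoblastoid cells (LYMP2-006), 2500/well in complete medium, were treated with compound for 24 hr at 37 C. Cellular ATP was read by CellTiter-Glo luminescence after 30 min, and AC50 values came from Hill-equation fits of concentration-response data.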
# [19] = qHTS assay for small molecule agonists of the antioxidant response element (ARE) signaling pathway measured by Nrf2-dependant transcriptional activity (AID 720636; active = well fitted curve in the direction sought with a large enough effect in the repeat runs; an effect the other way counts as inactive or inconclusive; also: potency is read from the fitted curve at half-maximal effect)
# Summary of the method: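 ONE-Glo luminescence, read 30 min after reagent addition at room temperature, reflected ARE reporter activity in HepG2 cells that had been incubated with compound for 16 hr at 37 C in 1% dialyzed FBS.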
# [20] = qHTS assay for small molecule antagonists of the retinoid-related orphan receptor gamma (ROR-gamma) signaling pathway - cell viability counter screen (AID 720652; active = well fitted curve in the direction sought with a large enough effect in the repeat runs; an effect the other way counts as inactive or inconclusive;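 also: compound exposure lasted 16 hr before ATP read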; also: potency is read from the fitted curve at half-maximal effect)
# Summary of the method: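 Luminescence from CellTiter-Glo after 30 min at room temperature reported cellular ATP as the cytotoxicity measure. Cells were the CHO reporter line with doxycycline-induced ROR-gamma expression, exposed to compound for 16 hr at 37 C.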
SMILES,outcome [1],Potency [2],Potency [3],Potency [4],Potency [5],Potency [6],Potency [7],Potency [8],Potency [9],Potency [10],Potency [11],Potency [12],Potency [13],Potency [14],Potency [15],Potency [16],Potency [17],Potency [18],Potency [19],Potency [20]
CN(C)CCCCCCN(C)C,inactive,inactive,inactive,inactive,inactive,inactive,inactive,inactive,inactive,inactive,inactive,inactive,inactive,inactive,inactive,inactive,inactive,inactive,inactive,inactive
COc1ccc2nc(N)sc2c1,inactive,inactive,inactive,inactive,inactive,inactive,inactive,inactive,inactive,inactive,inactive,inactive,inactive,inactive,inactive,inactive,inactive,inactive,–,inactive
CCCCCCCCCCCCCCC1CO1 (stereo not drawn),inactive,inactive,inactive,inactive,inactive,inactive,inactive,inactive,inactive,inactive,inactive,inactive,inactive,inactive,inactive,inactive,inactive,inactive,inactive,inactive
C=CC(=O)OCCOCCOCCOCCOC(=O)C=C,inactive,15.8 µM (active),50.1 µM (active),31.6 µM (active),12.6 µM (active) and 15.8 µM (active),20 µM (active) and 25.1 µM (active),25.1 µM (active) and 31.6 µM (active),31.6 µM (active) and 39.8 µM (active),12.6 µM (active) and 31.6 µM (active),12.6 µM (active) and 15.8 µM (active),20 µM (active) and 25.1 µM (active),20 µM (active) and 25.1 µM (active),20 µM (active),25.1 µM (active) and 31.6 µM (active),15.8 µM (active),25.1 µM (active) and 31.6 µM (active),15.8 µM (active) and 25.1 µM (active),25.1 µM (active),66.8 µM (active),inactive
Cc1ccc([N+](=O)[O-])c(C)c1,inactive,inactive,inactive,inactive,inactive,inactive,inactive,inactive,inactive,inactive,inactive,inactive,inactive,inactive,inactive,inactive,inactive,inactive,inactive,inactive
CC(C)=CCCC(C)CCO (stereo not drawn),inactive,inactive,inactive,inactive,inactive,inactive,inactive,inactive,inactive,inactive,inactive,inactive,inactive,inactive,inactive,inactive,inactive,inactive,inactive,inactive
CCCCCCCCO,inactive,inactive,inactive,inactive,inactive,inactive,inactive,inactive,inactive,inactive,inactive,inactive,inactive,inactive,inactive,inactive,inactive,inactive,inactive,inactive
Cc1cccc([N+](=O)[O-])c1C,inactive,inactive,inactive,inactive,inactive,inactive,inactive,inactive,inactive,inactive,inactive,inactive,inactive,inactive,inactive,inactive,inactive,inactive,inactive,inactive
C1OCOCO1,inactive,inactive,inactive,inactive,inactive,inactive,inactive,inactive,inactive,inactive,inactive,inactive,inactive,inactive,inactive,inactive,inactive,inactive,inactive,inactive
Cc1c(N=C=O)cccc1N=C=O,inactive,inactive,inactive,inactive,inactive,inactive,inactive,inactive,inactive,inactive,inactive,inactive,inactive,inactive,inactive,inactive,inactive,inactive,inactive,inactive
CCCCC(CC)CN (stereo not drawn),inactive,inactive,inactive,inactive,inactive,inactive,inactive,inactive,inactive,inactive,inactive,inactive,inactive,inactive,inactive,inactive,inactive,inactive,inactive,inactive
CCC(C)c1ccccc1O (stereo not drawn),inactive,inactive,inactive,inactive,inactive,inactive,inactive,inactive,inactive,inactive,inactive,inactive,inactive,inactive,inactive,inactive,inactive,inactive,inactive,inactive
CCCN(CCC)C(=O)SCC,inactive,inactive,inactive,inactive,inactive,inactive,inactive,inactive,inactive,inactive,inactive,inactive,inactive,inactive,inactive,inactive,inactive,inactive,inactive,inactive
O=C1c2ccccc2C(=O)C1c1ccc2ccccc2n1,inactive,inactive,inactive,inactive,inactive,inactive,inactive,inactive,inactive,inactive,inactive,inactive,inactive,inactive,inactive,inactive,inactive,39.8 µM (active),1.54 µM (active) and 1.33 µM (active),33.5 µM (active)
c1ccc2c(c1)c1cccc3ccc4cccc2c4c31,inactive,inactive,inactive,inactive,inactive,inactive,inactive,inactive,inactive,inactive,inactive,inactive,inactive,inactive,inactive,inactive,inactive,inactive,–,inactive
O=C(O)CC(C(=O)O)C(CC(=O)O)C(=O)O (stereo not drawn),inactive,inactive,inactive,inactive,inactive,inactive,inactive,inactive,inactive,inactive,inactive,inactive,inactive,inactive,inactive,inactive,inactive,inactive,inactive,inactive
